Tg IFNy HTS: inhibitors of Toxoplasma gondii growth with IFN-gamma; actives 3.8% (n = 69,000); AID 1259416; Toxoplasma gondii growth in IFN-gamma-treated host cells; stronger effect = lower value; activity change, negative = inhibition, % (concentration not given with the values); in the data active = activity change below about -70%, passing the limit was not always enough;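 also: host cells are HeLa cells infected with Toxoplasma gondii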
A number is an active result; n = inactive. This is one part of a sample in which hits are shown more often than they occur.

SMILES	Tg IFNy HTS
CCN1C(=O)CCc2cc(NS(=O)(=O)c3ccc(Cl)c(Cl)c3)ccc21	-100
CCn1cc2c(n1)C(COC)CN(C(=O)c1cccc(C)n1)C2 (configuration not stated)	n
Cc1cccc(Cc2cccc(C3CCCN(C(=O)Cc4c[nH]c5ccccc45)C3)n2)c1 (configuration not stated)	n
COc1cccc(CNC(=O)Cn2ncc3c(N4CCOCC4)ncnc32)c1	n
c1cnc(N2CC[C@@H]3C[C@H](c4ccncn4)O[C@H]3C2)nc1	n
COc1ccc(CNc2nc(-c3nnc(-c4cccc(Cl)c4)o3)nc3ccccc23)cc1	n
CC(C)C(=O)N1CCCC12CCN(C(=O)c1cscn1)C2 (configuration not stated)	n
COC(=O)c1ccc(CSc2ccccc2N)o1	n
Cc1ccc(CN2CCC3(CC2)c2ncc(-c4ccccc4)n2CCN3C)o1	n
O=C(NCc1ccccc1)c1ccc2nc(-c3ccsc3)c(-c3ccsc3)nc2c1	n
COCCN1CCc2nc(SCc3nc(-c4cccc(C)c4)oc3C)[nH]c(=O)c2C1	n
Cc1ccc(-c2cc(C(=O)Nc3cccc(Cn4cncn4)c3)[nH]n2)cc1	n
COc1ccccc1C1CCCN1S(=O)(=O)c1cn(C)c(=O)n(C)c1=O (configuration not stated)	n
Cc1cccc(CN2CCC3(CC2)N=C(c2ccc(C)c(C)c2)C(=O)N3)c1	n
Cc1cc(C(=O)Nc2ccc3c(c2)C(=O)N(C)[C@@H]2CC[C@@H](CC(=O)NCc4ccc(-c5ccccc5)cc4)O[C@@H]2CO3)no1	n
CCc1ccc(Nc2nc(C(=O)NCCC3=CCCCC3)nc3ccccc23)cc1	n
O=C1CCc2cc(NC(=O)c3ccccc3F)ccc2N1	n
C=CCn1cnc(-c2ccccc2)c1-c1ccc2onc(C)c2c1	n
Cc1cccc(-c2nnc(-c3nc(NCc4ccccc4C)c4ccccc4n3)o2)c1	-91
CC(C)C1CN(C(=O)c2cnn3cc(CCO)cnc23)CCCN1CC1CC1 (configuration not stated)	n
Cc1cccc(-c2nnc(-c3nc(Nc4ccc(F)cc4)c4ccccc4n3)o2)c1	n
Cc1nsc(NC(=O)N2CCCN(c3ccc(F)cc3)CC2)n1	n
Cc1cc(C)n(Cc2nc(-c3ccc(NC(=O)c4ccc(F)cc4F)cc3)oc2C)n1	-84.8
Cc1ccc(CN2CCC(CNC(=O)C(C)n3c4ccccc4c4cnn(C)c(=O)c43)C2)cc1 (configuration not stated)	-104
Cc1nc(-c2ccccc2)sc1CCNC(=O)C(=O)Nc1ccccc1C#N	n
SMILES	Tg IFNy HTS
CCCNC(=O)N(C)C[C@@H]1Oc2cc(C#C[C@@H](C)O)ccc2S(=O)(=O)N([C@@H](C)CO)C[C@@H]1C	n
O=S(=O)(c1ccccc1F)N1CCC(c2nc3ccc(-c4ccncc4)cn3n2)CC1	n
CO[C@@H]1CN(C)C(=O)c2cc(NC(=O)c3ccc(Oc4ccccc4)cc3)ccc2OC[C@H](C)NC[C@@H]1C	-97
C[C@H](CO)N1C[C@H](C)[C@@H](CN(C)C(=O)Nc2cccc(C(F)(F)F)c2)OCc2ccccc2-c2ccccc2C1=O	n
Cc1nc2c(c(NC3CC3)n1)CCN(Cc1cnn(C)c1)CC2	n
Cc1noc(C)c1CNC(=O)C(c1cccnc1)N1CCCC1 (configuration not stated)	n
CCn1c(C2CCCN(Cc3nc4ccc(F)cc4[nH]3)C2)n[nH]c1=O (configuration not stated)	n
OCC1(CCc2ccccc2)CCN(c2ccc3ccccc3n2)CC1	-77.4
Cc1noc(C)c1CN1CC[C@H](O)[C@@H]1Cc1ccccc1	n
Clc1cc(Cl)cc(N=c2ssnc2-c2ccccc2Cl)c1	-90.2
Clc1ccccc1CSc1nc2ccccc2[nH]1	n
COCCN1C(=O)C2CC(=O)OC23C1C(=O)N(C1CCCCC1)C3CC(C)=O (configuration not stated)	n
CCn1cc(-c2ccnc3[nH]c(-c4cccc(CN(C)C)c4)cc23)c(-c2ccc(NC(=O)N(C)C)cc2)n1	-82
O=C(CN1C(=O)CCc2cc(S(=O)(=O)N3CCOCC3)ccc21)N1CCC2(CC1)OCCO2	n
FC(F)(F)CCc1ccnc(-c2ccc[nH]2)n1	n
CC[C@@H](NC(=O)N[C@H]1C[C@H]2C(=O)NCC(=O)N2C1)c1ccccc1	n
C[C@]12CC[C@@H]3c4ccc(O)cc4CC[C@H]3[C@@H]1C[C@@H](O)[C@@H]2O	n
O=C(O)COCCN1CCN([C@H](c2ccccc2)c2ccc(Cl)cc2)CC1	n
Cc1ccc(-c2c(-c3cc(C)no3)cnn2CCNC(=O)c2cccnc2C)cn1	n
Cc1nnsc1CN(C)C(=O)c1sc2ccccc2c1C	n
O=C(O)c1ccc(OCc2ccccc2)cc1	n
Cc1ccc(NC(=O)C(CC(C)C)NS(=O)(=O)c2ccc3[nH]c(=O)ccc3c2)cc1F (configuration not stated)	n
CN(C)S(=O)(=O)c1ccc2c(c1)cc(C(=O)NCc1ccccc1Cl)n2Cc1ccncc1	-94.6
CC(=O)[C@H]1CCC2C3CC=C4C[C@@H](OC(=O)CCC(=O)O)CC[C@]4(C)C3CC[C@@]21C (some centres not stated)	n
CC(C)(C)c1ccc(CSC2=Nc3ccccc3C3=NC(CCC(=O)NCc4ccco4)C(=O)N23)cc1 (configuration not stated)	n
SMILES	Tg IFNy HTS
COc1ccc(-c2nc(N(C)C3CCCCC3)c3ccccc3n2)cc1	n
CCNc1ccnc(N2CCN(Cc3ccc4c(c3)OCO4)CC2)n1	n
CC(C)Nc1nc(-c2nnc(-c3cccc(Cl)c3)o2)nc2ccccc12	n
Cc1ccc(C(=O)Nc2ccc(-c3nc(Cn4cccn4)c(C)o3)cc2)c(C)c1	n
CCOC(=O)C1CCN(C(=O)Cn2nc(C)c3sc(-c4ccccc4)nc3c2=O)CC1	n
COC(=O)C(Cc1ccc(OCCn2c(=O)sc3cc(C(=O)c4ccccc4)ccc32)cc1)C(=O)OC	-86.7
O=S1(=O)CCC=C1c1ccccc1CN1CCOCC1	n
Cc1ccc(C(=O)N2CCN(c3nc(C)nc4sc5c(c34)CCCC5)CC2)cc1	-96.1
O=C(c1ccc2c(c1)OCO2)N1Cc2cnn(CCO)c2C1	n
COc1ccc2oc(-c3ccccc3OC)cc(=O)c2c1	n
CN1C(=O)c2cc(NC(=O)Cc3cccs3)ccc2OC[C@@H]2O[C@H](CC(=O)NCC3CCCCC3)CC[C@@H]21	-78
Cc1ccc(S(=O)(=O)N2CCC3(CCCN(Cc4c(C)noc4C)C3)C2)cc1 (configuration not stated)	n
CC1CN(C(=O)c2nc3c(n2C(C)C)CCN(Cc2ccccc2)C3)CC(C)O1 (configuration not stated)	n
COc1ccc(S(=O)(=O)Nc2ccc3c(c2)C(=O)N([C@H](C)CO)C[C@@H](C)[C@H](CN(C)S(=O)(=O)c2ccc(Cl)cc2)OCCCC[C@H](C)O3)cc1	-112.8
COc1ccccc1-n1cc(C(=O)NCc2cnc(C)cn2)cn1	n
CC(c1cccc(-c2cncc(C(=O)N3CCOCC3)n2)c1)N1CCCC1 (configuration not stated)	n
COc1ccc(-c2nc(Nc3ccccc3)c3ccccc3n2)cc1	n
COc1ncccc1-c1ccc(C(O)CN2CCOCC2)cc1 (configuration not stated)	n
C=CCN1CCN(C(=O)CCOC)Cc2cccnc21	n
c1ccc2sc(CCc3nc4ccccc4s3)nc2c1	n
CN(Cc1noc(-c2ccccc2)n1)C(=O)CCC(=O)NC1CCCC1	n
C=CCO[C@@H]1CCN(Cc2nccn2C)[C@H]1Cc1cccnc1	n
CC1=CC[C@@H]2CN(C(=O)c3cc(C)nc4c3c(=O)[nH]c(=O)n4C)C[C@@H]2C1	n
c1ccc2c3nnc4n(c-3nc2c1)CCS4	n

High-throughput results deposited in PubChem by Broad Institute.
